Reference: PubChem BioAssay (NCATS)
Where “and” joins values, the source holds several entries; their conditions need not be identical. Equal entries are not always repeated. Records with an inconclusive call do not appear. Where a structure was tested more than once in an assay, its records may differ in their call. Calls of active or inactive are those of the source. Calls follow the shape of the dose curve; as a rule, active = well fitted curve in the direction sought with a large enough effect; inconclusive = small, poorly fitted or top-dose-only effect, or another doubt; inactive = no such curve, though single readings can be large; an effect the other way counts as inactive or inconclusive.

What was measured:
SC27B = experiment: qHTS profiling for inhibitors of Plasmodium falciparum proliferation (AID 504749); also: nearly all actives have a fitted effect of over 60% in size; also: potency is read from the fitted curve at half-maximal effect; conditions: P. falciparum in erythrocytes, SYBR Green DNA, 72 h; series mostly up to 28.7 µM
Method in brief: (§1)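 Quantitative HTS: compounds pinned into medium, infected erythrocytes added (0.3% parasitemia, 2.5% hematocrit), 72 h culture at 37 C under 5% CO2. Saponin/Triton lysis with SYBR Green I, overnight RT, then fluorescence read.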

TAB109 = experiment: as above; conditions: P. falciparum in erythrocytes, SYBR Green DNA, 72 h; series mostly up to 28.7 µM
Method in brief: as §1

TAB113 = experiment: as above; conditions: P. falciparum in erythrocytes, SYBR Green DNA, 72 h; series mostly up to 28.7 µM
Method in brief: as §1

TAB165 = experiment: as above; conditions: P. falciparum in erythrocytes, SYBR Green DNA, 72 h; series mostly up to 28.7 µM
Method in brief: as §1

W2 = experiment: as above; conditions: P. falciparum in erythrocytes, SYBR Green DNA, 72 h; series mostly up to 28.7 µM
Method in brief: as §1

CRL-7250 = normal cell line; experiment: Cytotoxic Profiling of Annotated Libraries Using Quantitative High-Throughput Screening (AID 1296008); conditions: Five cell lines viability, CellTiter-Glo ATP luminescence, 48-72 h; max response: stronger effect = lower value; also: nearly all actives have a fitted effect of over 60% in size; also: potency is read from the fitted curve at half-maximal effect; as to max response: % is scaled to controls: 0 for no effect and ±100 for the full control effect
Method in brief: (§2)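 Compounds were pin-transferred onto cells and incubated 48 or 72 hr at 37 degree Celsius, 95% humidity. CellTiter-Glo was added, plates sat 10 min at room temperature, then ATP-coupled luminescence was imaged as the viability read-out.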

HEK293 = experiment: as above; conditions: Five cell lines viability, CellTiter-Glo ATP luminescence, 48-72 h; max response: stronger effect = lower value
Method in brief: as §2

HaCat [1] = experiment: as above; conditions: Five cell lines viability, CellTiter-Glo ATP luminescence, 48-72 h; max response: stronger effect = lower value
Method in brief: as §2

KB-3-1 = experiment: as above; conditions: Five cell lines viability, CellTiter-Glo ATP luminescence, 48-72 h; max response: stronger effect = lower value
Method in brief: as §2

NIH3T3 [2] = experiment: as above; conditions: Five cell lines viability, CellTiter-Glo ATP luminescence, 48-72 h; max response: stronger effect = lower value
Method in brief: as §2

HACAT [3] = experiment: qHTS assay to identify novel small-molecules to repurpose for Merkel cell carcinoma treatment (AID 1296009); conditions: MCC and control cell lines, CellTiter-Glo viability, 72 h; series mostly up to 44.8 µM; also: nearly all actives have a fitted effect of over 60% in size; also: potency is read from the fitted curve at half-maximal effect
Method in brief: (§3)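 Viability readout: ATP luminescence (CellTiter-Glo) after 72 hr drug exposure at 37 degree celsius. Dose-response format was 8 points for NPC and 11 points for MIPE; data normalized to in-plate controls.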

MCC-13 = experiment: as above; conditions: MCC and control cell lines, CellTiter-Glo viability, 72 h; series mostly up to 46 µM
Method in brief: as §3

MCC-26 = experiment: as above; conditions: MCC and control cell lines, CellTiter-Glo viability, 72 h; series mostly up to 46 µM
Method in brief: as §3

MKL-2 = experiment: as above; conditions: MCC and control cell lines, CellTiter-Glo viability, 72 h; series mostly up to 46 µM
Method in brief: as §3

UISO = experiment: as above; conditions: MCC and control cell lines, CellTiter-Glo viability, 72 h; series mostly up to 46 µM
Method in brief: as §3

WaGa = experiment: as above; conditions: MCC and control cell lines, CellTiter-Glo viability, 72 h; series mostly up to 46 µM
Method in brief: as §3

C33A = experiment: Primary qHTS to identify gynecologic anti-cancer compounds using libraries of approved drugs and bioactive compounds (AID 1345084); conditions: Gynecologic cancer cell panel viability, ATPlite luminescence, 48 h; series mostly up to 57.5 µM; also: % is scaled to controls: 0 for no effect and ±100 for the full control effect; nearly all actives have a fitted effect of over 55% in size
Method in brief: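 Measured: luminescence after ATPlite addition (15 min, RT). Exposure: 48 h, 37 C, 5% CO2.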

MKL-1 = experiment: qHTS assay to identify novel small-molecules to repurpose for Merkel cell carcinoma treatment (AID 1296009); conditions: MCC and control cell lines, CellTiter-Glo viability, 72 h; series mostly up to 46 µM; also: nearly all actives have a fitted effect of over 60% in size; also: potency is read from the fitted curve at half-maximal effect
Method in brief: as §3

NIH3T3 [4] = experiment: as above; conditions: MCC and control cell lines, CellTiter-Glo viability, 72 h; series mostly up to 44.8 µM
Method in brief: as §3

HEK293T = experiment: as above; conditions: MCC and control cell lines, CellTiter-Glo viability, 72 h; at 44.8 µM (top of the series) unless noted
Method in brief: as §3

CCCCc1oc2ccccc2c1C(=O)c1cc(I)c(OCCN(CC)CC)c(I)c1
inactive: max response (CRL-7250) -7.04% and -18.2% | outcome (HaCat [1]) | max response (KB-3-1) -16.7% and -5.99% and -5.01% | max response (NIH3T3 [2]) -21.3% and -20.5% | outcome (HACAT [3]) | Potency (MCC-13) | Potency (MCC-26) | Potency (UISO) | Potency (WaGa) | Potency (C33A)
active: Potency (SC27B) 10 µM | Potency (TAB109) 7.08 µM | Potency (TAB113) 12.6 µM | Potency (TAB165) 3.16 µM | Potency (W2) 4.26 µM | Potency (HEK293) 23.5 µM | Potency (MKL-2) 13.3 µM

Clc1ccc2c(c1)C(N1CCNCC1)=Nc1ccccc1O2
inactive: max response (CRL-7250) -6.06% and -6.64% and -8.49% | outcome (HaCat [1]) | max response (KB-3-1) 6.74% and 1.6% | max response (NIH3T3 [2]) 4.64% and 1.82% and -2.71% | outcome (HACAT [3]) | Potency (MCC-13) | Potency (MCC-26) | Potency (MKL-1) | Potency (MKL-2) | Potency (UISO) | Potency (WaGa) | Potency (C33A)
active: Potency (W2) 5.36 µM | Potency (HEK293) 20.6 µM

Nc1nnc(-c2cccc(Cl)c2Cl)c(N)n1
inactive: Potency (SC27B) | Potency (TAB109) | Potency (TAB113) | Potency (TAB165) | Potency (W2) | max response (CRL-7250) -7.91% and -8.11% | max response (HEK293) -5.08% and 0.349% | outcome (HaCat [1]) | max response (KB-3-1) 6.78% and 8.12% | outcome (NIH3T3 [2]) | outcome (HACAT [3]) | Potency (MCC-13) | Potency (MCC-26) | Potency (MKL-1) | Potency (MKL-2) | outcome (NIH3T3 [4]) | Potency (UISO) | Potency (WaGa) | Potency (C33A)

Fc1ccc([C@@H]2CCNC[C@H]2COc2ccc3c(c2)OCO3)cc1
inactive: max response (CRL-7250) -5.94% | max response (HEK293) -24.9% | outcome (HaCat [1]) | max response (KB-3-1) -16.5% and -9.57% | max response (NIH3T3 [2]) -13.3% | outcome (HACAT [3]) | Potency (MCC-13) | Potency (MCC-26) | Potency (MKL-1) | Potency (MKL-2) | Potency (UISO) | Potency (WaGa) | Potency (C33A)

Nc1ccn([C@H]2CC[C@@H](CO)O2)c(=O)n1
inactive: max response (CRL-7250) -6.37% and 1.28% | outcome (HEK293) | max response (HaCat [1]) -8.68% | outcome (HaCat [1]) | max response (KB-3-1) -19.7% | outcome (KB-3-1) | max response (NIH3T3 [2]) -7.7% and 2.02% | outcome (HACAT [3]) | outcome (HEK293T) | Potency (MCC-13) | Potency (MCC-26) | Potency (MKL-1) | Potency (MKL-2) | Potency (UISO) | Potency (WaGa) | Potency (C33A)

CCN1CCCC1CNC(=O)c1cc(S(=O)(=O)CC)c(N)cc1OC (configuration not stated)
inactive: outcome (CRL-7250) | max response (HEK293) -9.52% and 2.43% | max response (HaCat [1]) -3.32% | outcome (HaCat [1]) | max response (KB-3-1) 8.59% | max response (NIH3T3 [2]) 4.99% | outcome (NIH3T3 [2]) | outcome (HACAT [3]) | Potency (MCC-13) | Potency (MCC-26) | Potency (MKL-1) | Potency (MKL-2) | outcome (NIH3T3 [4]) | Potency (UISO) | Potency (WaGa) | Potency (C33A)

O=C1Cc2cc(CCN3CCN(c4nsc5ccccc45)CC3)c(Cl)cc2N1
15 µM (active) and inactive: Potency (UISO)
inactive: max response (CRL-7250) -1.82% and -0.528% | max response (HaCat [1]) -2.23% and 4.15% | outcome (HaCat [1]) | max response (KB-3-1) 2.45% [middle of 4 runs] | max response (NIH3T3 [2]) -14.8% and 4.36% | outcome (NIH3T3 [2]) | outcome (HACAT [3]) | Potency (MCC-13) | Potency (MCC-26) | outcome (NIH3T3 [4]) | Potency (C33A)
active: Potency (HEK293) 16.8 µM | Potency (MKL-2) 11.9 µM and 14.8 µM

Cc1cn([C@H]2C=C[C@@H](CO)O2)c(=O)[nH]c1=O
inactive: Potency (SC27B) | Potency (TAB109) | Potency (TAB113) | Potency (TAB165) | Potency (W2) | max response (CRL-7250) -12.9% and -2.54% | max response (HEK293) -0.556% and 1.63% | max response (HaCat [1]) 4.4% and -10.3% | outcome (KB-3-1) | max response (NIH3T3 [2]) 1.04% and -9.57% | Potency (MCC-13) | Potency (MCC-26) | Potency (MKL-1) | Potency (MKL-2) | Potency (UISO) | Potency (WaGa) | Potency (C33A)

Cn1c(=O)c2c(ncn2C)n(C)c1=O
inactive: Potency (SC27B) | Potency (TAB109) | Potency (TAB113) | Potency (TAB165) | Potency (W2) | max response (CRL-7250) 0.692% and -3.54% | max response (HEK293) -13.2% and 0.976% | max response (HaCat [1]) 1.8% and -12.8% | max response (KB-3-1) 3.75% | max response (NIH3T3 [2]) -9.99% and -2.17% | Potency (MCC-13) | Potency (MCC-26) | Potency (MKL-1) | Potency (MKL-2) | Potency (UISO) | Potency (WaGa) | Potency (C33A)

CN1C2CCC1CC(OC(=O)C(CO)c1ccccc1)C2 (configuration not stated)
inactive: max response (CRL-7250) -10.2% | max response (HEK293) 0.412% | outcome (HaCat [1]) | max response (KB-3-1) 0.626% | max response (NIH3T3 [2]) -0.822% | outcome (HACAT [3]) | Potency (MCC-13) | Potency (MCC-26) | Potency (MKL-1) | Potency (MKL-2) | Potency (UISO) | Potency (WaGa)

CS(=O)(=O)Nc1ccc([N+](=O)[O-])cc1Oc1ccccc1
inactive and 14.8 µM (active): Potency (MKL-2)
inactive: Potency (SC27B) | Potency (TAB109) | Potency (TAB113) | Potency (TAB165) | Potency (W2) | max response (CRL-7250) -4.36% and 1.83% | max response (HEK293) -3.19% | max response (HaCat [1]) 1.46% | max response (KB-3-1) 0.301% and -0.592% | max response (NIH3T3 [2]) 4.35% and -5.34% | Potency (MCC-13) | Potency (MCC-26) | Potency (MKL-1) | Potency (UISO) | Potency (WaGa) | Potency (C33A)
